Source: PubChem
Rows were chosen to be rich in hits. Some 0.89% of all compounds tested hit in one or more screens of this group.
RPL19A-GFP yeast = RPL19A-GFP expression modulators in yeast, primary screen, cell-based, S. cerevisiae, multiplex flow cytometry, MLPCN; S. cerevisiae RPL19A-GFP strain, 3 h; active compounds read low; AID 2025, 2009; actives 0.3% (n = 330,000); percent response vs DMSO, % at 10 µM;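 active means percent response vs DMSO below 50%; inconclusive means fewer than 70 events counted for the yeast strain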;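 further: median channel GFP fluorescence of the barcoded RPL19A-GFP strain; ratio of sample median GFP to plate DMSO average so 100% = DMSO; lower means less RPL19A-GFP as with rapamycin TOR inhibition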
CIT2-GFP yeast = modulators of CIT2-GFP expression in yeast, primary screen, S. cerevisiae, GFP fusion, multiplex flow cytometry, MLPCN library. S. cerevisiae CIT2-GFP strain, 3 h; 100 means same as DMSO wells. GFP response vs DMSO, % at 10 µM. actives 0.065% (n = 320,000). AID 2029, 2009;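 active means GFP response relative to DMSO above a set limit, near the screen mean plus 3 SD, cut at about 150% in these data; inconclusive means Fewer than 70 cells measured for a yeast strain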;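 further: ratio of well median GFP fluorescence to mean of DMSO wells on the plate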
MEP2-GFP yeast = modulators of MEP2-GFP levels in yeast, primary screen, S. cerevisiae, multiplex flow cytometry, MLPCN library; S. cerevisiae MEP2-GFP strain, 3 h; 100% = DMSO control level; GFP response vs DMSO, % at 10 µM; actives 0.51% (n = 330,000);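 active means GFP response versus DMSO above a set limit, roughly screen mean plus 3 SD, cut at about 180% in these data; inconclusive means fewer than 70 cells counted for a yeast strain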;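 further: median GFP fluorescence of the barcode-gated MEP2-GFP cells per well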
LAP4 TOR yeast = modulators of LAP4-GFP expression in yeast, primary screen, S. cerevisiae, multiplex flow cytometry, MLPCN library | 3 h; median GFP as percent of DMSO wells | GFP response vs DMSO, % at 10 µM | actives 0.34% (n = 320,000) | AID 2023, 2009;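 active means GFP response vs DMSO above a set limit, about the screen mean plus 3 SD, cut at about 150% in these data; inconclusive means under 70 cell events counted for the yeast strain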
AGP1 TOR yeast = modulators of AGP1-GFP expression in yeast TOR pathway, primary screen, cell-based, multiplex flow cytometry, S. cerevisiae, MLPCN library. 3 h; GFP as percent of DMSO wells. GFP response vs DMSO, % at 10 µM. actives 0.02% (n = 320,000). AID 2066, 2009;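 active means GFP response relative to DMSO above a set limit, near screen average plus 3 SD, cut at about 150% in these data; inconclusive means fewer than 70 cells counted for the yeast strain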;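 further: median GFP channel fluorescence of the gated AGP1 strain per well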
An asterisk follows results filed as active; u = inconclusive; x = no result shown; + = active, no number; [ ] = dose if it differs, or a comment.

SMILES	RPL19A-GFP yeast	CIT2-GFP yeast	MEP2-GFP yeast	LAP4 TOR yeast	AGP1 TOR yeast
CCN(C(=O)c1cc2c(=O)n3cccc(C)c3nc2s1)C1CCCCC1	54	u	190*[may fluoresce violet]	76	u
COC(=O)c1cc(NC(=O)CC2CCCC2)cc(C(=O)OC)c1	27*[may fluoresce violet]	u	143	67	u
Cn1cccc1C(=O)NS(=O)(=O)c1ccccc1Cl	102	97	103	101	98
CC1=CC2=NC(=O)CC(C)(C(=O)N(CC(=O)NC3CCCC3)c3ccccc3C)N2C=C1 (stereo not given)	95	88	103	101	100
Cn1nc(C(C)(C)C)c([N+](=O)[O-])c1C(=O)N1CCOCC1	48*[may fluoresce violet]	u	231*[may fluoresce violet]	70	u
COCCCn1c(=N)c(C(N)=S)cc2c(=O)n3cccc(C)c3nc21	101	101	104	115	100
O=c1c2sc(-c3ccccc3)cc2nc2n1CCCCC2	93	92	97	127	95
Nc1ncnc(NCc2ccc(F)cc2)c1[N+](=O)[O-]	97	92	91	117	97
CN(C)c1ccc(/C=C2/SC(=O)N(CCN=C3NS(=O)(=O)c4ccccc43)C2=O)cc1	57	u	178*[may fluoresce violet]	88	u
CC1(C)CCC[C@]2(C)[C@H]3CC(=O)O[C@]3(C)CC[C@@H]12	106	96	113	92	97
CCN1C(=O)/C(=C/C=C2\C=CN(CC)c3ccccc32)SC1=S	40*[may fluoresce violet]	u	430*[may fluoresce violet]	74	18
N=c1c(C(=O)NCC2CCCO2)cc2c(=O)n3ccccc3nc2n1Cc1ccc(F)cc1 (stereo not given)	14*[may fluoresce violet]	u	179*[may fluoresce violet]	59	u
Cn1c(CSc2nc3ccccc3s2)nnc1SCC(=O)NCc1cccnc1	42*[may fluoresce violet]	u	588*[may fluoresce violet]	119	u
CCCC(=O)NC(=S)Nc1cc(-c2nc3ncccc3o2)ccc1C	95	90	98	110	99
COc1ccccc1C1CCN(Cc2c(C)[nH]c3ccccc23)CC1	110	150	201*	152*	115
Cc1csc2c(=O)sc(NC(=O)c3cccs3)nc12	48*[may fluoresce violet]	u	596*[may fluoresce violet]	88	22
N#C/C(=C\c1ccc([N+](=O)[O-])o1)c1nc2ccccc2[nH]1	189	u	+[may fluoresce violet]	704*[may fluoresce violet]	110
c1ccc2nc3c(nc2c1)[nH]c1ccccc13	41*[may fluoresce violet]	u	503*[may fluoresce violet]	86	u
COc1cc(C)c(S(=O)(=O)NC2CC(C)(C)NC(C)(C)C2)cc1C	59	u	422*[may fluoresce violet]	102	20
COc1ccc(Nc2cc(C(=O)NCCCN3CCN(C)CC3)c3ccccc3n2)c(OC)c1	44*[may fluoresce violet]	u	772*[may fluoresce violet]	104	u
Cc1nc(SCC(=O)c2ccccc2)n[nH]1	97	93	107	97	99
CCOc1cc(/C=C\c2nc(O)c([N+](=O)[O-])c(=O)[nH]2)ccc1OC(C)C	53	u	607*[may fluoresce violet]	66	u
CN1CCN(C(=S)NC(=O)/C=C/c2cccc3ccccc23)CC1	100	99	104	99	110
CC(C)(C)NC(=O)C(c1ccc(O)cc1)N(C(=O)CCC(=O)Nc1nccs1)c1cccc(F)c1 (stereo not given)	109	114	105	114	119
Cc1ccc2cc3cc(C(=O)NC4CCCCC4)oc3nc2c1	29*[may fluoresce violet]	u	126	86	u
SMILES	RPL19A-GFP yeast	CIT2-GFP yeast	MEP2-GFP yeast	LAP4 TOR yeast	AGP1 TOR yeast
O=C1CN(C(=O)N[C@@H](Cc2ccccc2)C(=O)N[C@H](Cc2ccccc2)C(=O)O)c2ccccc2N1	14*[may fluoresce violet]	u	242*[may fluoresce violet]	86	u
COc1ccc(CNC(=O)C2CCCN2S(=O)(=O)c2ccc(C)cc2)cc1 (stereo not given)	97	89	93	103	97
O=C(CSc1nc(C2CC2)nc2sc3c(c12)CCCC3)NCc1ccco1	100	108	109	105	111
COc1ccc(CCN2C(=O)c3cccnc3C2=O)cc1OC	96	101	95	93	99
CC(C)NC(=S)NNc1nc2ccccc2s1	97	112	109	98	99
c1ccc(-c2nc(N3CCN(c4ccccc4)CC3)nc(-n3ccnc3)n2)cc1	59	u	243*[may fluoresce violet]	127	20
CCN1C(=O)/C(=C\c2cccc(OC(=O)c3ccco3)c2)SC1=S	47*[may fluoresce violet]	u	u	77	u
CC1CCCN(S(=O)(=O)c2ccc(Cl)s2)C1 (stereo not given)	54	u	316*[may fluoresce violet]	84	22
CSC(SC)=C(C#N)C(=O)c1ccccc1	93	70	86	152*	95
O=C(O)CNCC1COc2ccccc2O1 (stereo not given)	15*[may fluoresce violet]	u	256*[may fluoresce violet]	135	u
O=C(CSc1nnc(CNC(=O)c2ccccc2)o1)c1ccccc1	92	92	92	97	92
Cc1ccc2c(c1)c1c3n2CCN(C(=O)CN2CCN(C)CC2)C3CCC1 (stereo not given)	95	96	94	92	93
CC(C)(C)NC(=O)CSCc1c(Cl)cccc1Cl	114	109	95	92	93
O=S(=O)(Nc1ccc(O)c2ccccc12)c1ccc(Br)cc1	105	105	115	117	98
COc1ccc(S(=O)(=O)N(C)c2ccc(C(=O)N3CCN(c4ccccc4)CC3)cc2)cc1OC	109	100	105	95	102
C#CCOCCOCCOCCNc1nc(N2CCN(C(=O)CCCCCCCCCCNC(=O)[C@H](CO)n3cc(CCCCCN)nn3)CC2)nc(N2CCN(C(=O)CCCCCCCCCCNC(=O)[C@H](CCCN=C(N)N)n3cc(C[C@@H](C)CC)nn3)CC2)n1	72	94	97	162*	98
O=C(Nc1ccc(Nc2ccccc2)cc1)C(Cl)Cl	98	74	87	109	87
Clc1ccc(CSc2nnc(-c3ccncc3)o2)cc1	67	u	179*[may fluoresce violet]	108	17
CCn1nc(C)c(/C=N/NC(=O)c2ccc3c(c2)c(C)c(C)n3Cc2ccccc2)c1C	22*[may fluoresce violet]	u	279*[may fluoresce violet]	98	u
CC(=O)N/C(N)=N/c1nc(=O)c2ccccc2s1	99	101	91	103	97
Cc1ccccc1NC(=O)Cc1nc(COC(=O)c2ccccn2)cs1	97	93	108	104	95
CC(C)(C)C(=O)Nc1cc(NC(=O)C(C)(C)C)cc(C(=O)Nc2cc(C(=O)O)cc(C(=O)O)c2)c1	105	106	110	97	104
COc1ccc(OCc2nnc(SCC(=O)Nc3ccc(C)cc3)o2)cc1	94	u	195*[may fluoresce violet]	92	20
